From the supplement of paper PMC8728848
About 410 targets per protein were measured; listed, in parts, are those with the strongest signals and a random draw of the rest.

Tests used:
Experiment in all cases: glycan array binding signal (z-score within array); higher = stronger binding
[1] = test system: Neu5Ac(a2-3)Gal(b1-4)[Fuc(a1-3)]GlcNAc(b1-3)GalNAc; conditions: glycan notation: IUPAC condensed, linker removed
Method in brief: (§1)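 Arrays were curated from the Consortium for Functional Glycomics database, 3228 in total, and kept only where the protein sequence was available. Binding is expressed as a within-array Z-score. This score was averaged across arrays of the same protein sequence at different concentrations or buffers and across linkers, and negative values can be read as non-binding.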

[2] = test system: Neu5Ac(a2-3)Gal(b1-4)[Fuc(a1-3)]GlcNAc(b1-6)[Gal(b1-3)]GalNAc; conditions: glycan notation: IUPAC condensed, linker removed
Method in brief: as §1

[3] = test system: Neu5Ac(a2-3)Gal6S(b1-4)GlcNAc; conditions: glycan notation: IUPAC condensed, linker removed
Method in brief: as §1

[4] = test system: Neu5Ac(a2-3)Gal(b1-4)[Fuc(a1-3)]GlcNAc6S; conditions: glycan notation: IUPAC condensed, linker removed
Method in brief: as §1

[5] = test system: Neu5Ac(a2-3)Gal(b1-4)[Fuc(a1-3)]GlcNAc(b1-3)Gal(b1-4)[Fuc(a1-3)]GlcNAc(b1-3)Gal(b1-4)[Fuc(a1-3)]GlcNAc; conditions: glycan notation: IUPAC condensed, linker removed
Method in brief: as §1

[6] = test system: Neu5Ac(a2-3)Gal(b1-4)[Fuc(a1-3)]GlcNAc; conditions: glycan notation: IUPAC condensed, linker removed
Method in brief: as §1

[7] = test system: Neu5Ac(a2-3)Gal(b1-4)[Fuc(a1-3)]GlcNAc(b1-3)Gal; conditions: glycan notation: IUPAC condensed, linker removed
Method in brief: as §1

[8] = test system: Neu5Ac(a2-3)Gal(b1-4)GlcNAc; conditions: glycan notation: IUPAC condensed, linker removed
Method in brief: as §1

Neu5Ac(a2-3)Gal(b1-4)Glc = conditions: glycan notation: IUPAC condensed, linker removed; mutation: R125K
Method in brief: as §1

[9] = test system: Neu5Ac(a2-3)Gal(b1-4)[Fuc(a1-3)]GlcNAc(b1-3)Gal(b1-4)GlcNAc; conditions: glycan notation: IUPAC condensed, linker removed; mutation: R125K
Method in brief: as §1

Neurocan (Homo sapiens), O14594, sequence (O14594 other isoform, or with tags, fused parts or gaps): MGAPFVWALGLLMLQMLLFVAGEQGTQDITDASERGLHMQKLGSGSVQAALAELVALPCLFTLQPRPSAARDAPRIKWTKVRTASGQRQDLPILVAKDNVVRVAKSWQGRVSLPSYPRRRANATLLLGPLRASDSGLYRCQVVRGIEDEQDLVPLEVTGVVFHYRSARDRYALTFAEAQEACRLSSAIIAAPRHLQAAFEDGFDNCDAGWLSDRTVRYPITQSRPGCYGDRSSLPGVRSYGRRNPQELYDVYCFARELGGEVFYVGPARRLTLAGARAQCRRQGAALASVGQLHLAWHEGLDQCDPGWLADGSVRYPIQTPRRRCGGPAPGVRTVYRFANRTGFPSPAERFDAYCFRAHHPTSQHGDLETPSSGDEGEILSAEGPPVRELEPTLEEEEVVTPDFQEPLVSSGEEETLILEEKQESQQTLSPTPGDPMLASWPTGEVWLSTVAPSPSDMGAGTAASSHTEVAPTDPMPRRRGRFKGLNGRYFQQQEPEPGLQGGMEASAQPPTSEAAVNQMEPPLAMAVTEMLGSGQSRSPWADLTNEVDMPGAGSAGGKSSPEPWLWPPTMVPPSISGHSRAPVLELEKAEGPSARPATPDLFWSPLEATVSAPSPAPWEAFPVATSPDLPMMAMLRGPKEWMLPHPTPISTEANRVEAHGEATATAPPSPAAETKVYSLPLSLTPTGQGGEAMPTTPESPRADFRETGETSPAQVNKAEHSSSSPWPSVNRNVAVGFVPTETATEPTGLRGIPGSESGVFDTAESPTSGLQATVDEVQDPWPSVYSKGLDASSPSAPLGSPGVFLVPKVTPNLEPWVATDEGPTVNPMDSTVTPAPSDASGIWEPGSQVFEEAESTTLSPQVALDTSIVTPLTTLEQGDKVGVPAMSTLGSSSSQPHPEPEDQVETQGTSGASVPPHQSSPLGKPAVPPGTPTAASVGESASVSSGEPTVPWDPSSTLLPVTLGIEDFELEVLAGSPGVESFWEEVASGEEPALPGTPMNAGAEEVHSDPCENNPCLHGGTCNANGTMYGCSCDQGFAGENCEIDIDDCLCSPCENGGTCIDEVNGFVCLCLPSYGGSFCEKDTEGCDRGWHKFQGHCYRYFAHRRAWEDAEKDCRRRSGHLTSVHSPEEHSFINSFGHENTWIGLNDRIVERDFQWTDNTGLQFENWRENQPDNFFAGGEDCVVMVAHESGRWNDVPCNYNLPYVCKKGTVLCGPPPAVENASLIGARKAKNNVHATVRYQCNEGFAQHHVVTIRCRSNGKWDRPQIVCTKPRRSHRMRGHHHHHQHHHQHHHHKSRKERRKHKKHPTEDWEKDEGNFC
CHI3L1 (Homo sapiens), P36222, sequence (P36222 whole entry): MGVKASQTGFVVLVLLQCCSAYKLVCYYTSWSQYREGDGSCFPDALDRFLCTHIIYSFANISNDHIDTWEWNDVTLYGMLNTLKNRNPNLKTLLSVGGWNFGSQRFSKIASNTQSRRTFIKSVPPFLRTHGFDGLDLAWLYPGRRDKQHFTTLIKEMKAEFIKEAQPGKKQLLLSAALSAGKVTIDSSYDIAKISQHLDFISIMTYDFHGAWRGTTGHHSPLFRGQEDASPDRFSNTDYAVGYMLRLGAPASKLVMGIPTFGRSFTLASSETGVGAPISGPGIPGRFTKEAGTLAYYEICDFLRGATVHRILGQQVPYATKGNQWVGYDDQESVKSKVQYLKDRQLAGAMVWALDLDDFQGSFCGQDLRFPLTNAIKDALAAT
wLAT-1A (Homo sapiens), Q01650, sequence (Q01650 whole entry): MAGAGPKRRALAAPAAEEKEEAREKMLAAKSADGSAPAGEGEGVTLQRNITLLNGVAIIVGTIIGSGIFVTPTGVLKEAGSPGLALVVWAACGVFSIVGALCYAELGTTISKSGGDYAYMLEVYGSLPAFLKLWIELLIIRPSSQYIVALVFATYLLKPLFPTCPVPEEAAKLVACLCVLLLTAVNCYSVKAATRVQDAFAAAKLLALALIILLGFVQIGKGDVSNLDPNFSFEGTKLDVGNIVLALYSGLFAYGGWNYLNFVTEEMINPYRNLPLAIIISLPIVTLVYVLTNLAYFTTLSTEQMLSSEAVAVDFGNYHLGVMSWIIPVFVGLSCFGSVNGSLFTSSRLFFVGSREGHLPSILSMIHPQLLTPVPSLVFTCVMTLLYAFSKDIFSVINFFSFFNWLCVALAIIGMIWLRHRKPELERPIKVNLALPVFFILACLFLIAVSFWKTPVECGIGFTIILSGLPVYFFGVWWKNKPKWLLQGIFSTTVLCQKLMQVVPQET
Regenerating Gene IV (Homo sapiens), Q9BYZ8, sequence (Q9BYZ8 whole entry, looked up): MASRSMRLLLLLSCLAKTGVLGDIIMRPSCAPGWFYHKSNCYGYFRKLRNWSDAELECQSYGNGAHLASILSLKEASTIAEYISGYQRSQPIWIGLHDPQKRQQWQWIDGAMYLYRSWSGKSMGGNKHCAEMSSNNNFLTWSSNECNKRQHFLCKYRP
PILRb (Mus musculus), Q2YSF2, sequence (Q2YSF2 entry or part of it): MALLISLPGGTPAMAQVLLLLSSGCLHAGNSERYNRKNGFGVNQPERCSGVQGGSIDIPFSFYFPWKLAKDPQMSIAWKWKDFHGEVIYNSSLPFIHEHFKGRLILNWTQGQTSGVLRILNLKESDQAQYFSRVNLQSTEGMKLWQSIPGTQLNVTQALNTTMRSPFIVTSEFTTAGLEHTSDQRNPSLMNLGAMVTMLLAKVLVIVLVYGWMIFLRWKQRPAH
6RG (Lolium perenne), B9U140, sequence (B9U140 entry or part of it): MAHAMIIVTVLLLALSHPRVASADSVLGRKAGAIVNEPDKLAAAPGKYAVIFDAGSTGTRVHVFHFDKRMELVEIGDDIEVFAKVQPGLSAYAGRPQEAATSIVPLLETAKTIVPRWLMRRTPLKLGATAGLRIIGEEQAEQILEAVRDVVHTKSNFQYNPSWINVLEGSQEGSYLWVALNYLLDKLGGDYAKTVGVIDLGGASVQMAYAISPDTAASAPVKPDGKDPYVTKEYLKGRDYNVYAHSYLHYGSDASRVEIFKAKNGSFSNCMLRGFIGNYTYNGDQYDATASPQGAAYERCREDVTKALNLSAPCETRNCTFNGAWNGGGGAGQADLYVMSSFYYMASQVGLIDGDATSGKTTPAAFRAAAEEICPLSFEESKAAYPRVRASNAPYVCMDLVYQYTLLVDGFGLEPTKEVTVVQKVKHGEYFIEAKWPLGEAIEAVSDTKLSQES
Aggrecan (Rattus norvegicus), NP_071526, sequence (chain, as listed by the source): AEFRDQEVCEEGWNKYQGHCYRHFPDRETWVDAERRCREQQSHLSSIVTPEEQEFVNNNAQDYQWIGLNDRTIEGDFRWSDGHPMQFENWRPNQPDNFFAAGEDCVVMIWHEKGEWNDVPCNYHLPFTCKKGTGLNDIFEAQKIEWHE
C3b (Homo sapiens), P01024, sequence (P01024 23-667): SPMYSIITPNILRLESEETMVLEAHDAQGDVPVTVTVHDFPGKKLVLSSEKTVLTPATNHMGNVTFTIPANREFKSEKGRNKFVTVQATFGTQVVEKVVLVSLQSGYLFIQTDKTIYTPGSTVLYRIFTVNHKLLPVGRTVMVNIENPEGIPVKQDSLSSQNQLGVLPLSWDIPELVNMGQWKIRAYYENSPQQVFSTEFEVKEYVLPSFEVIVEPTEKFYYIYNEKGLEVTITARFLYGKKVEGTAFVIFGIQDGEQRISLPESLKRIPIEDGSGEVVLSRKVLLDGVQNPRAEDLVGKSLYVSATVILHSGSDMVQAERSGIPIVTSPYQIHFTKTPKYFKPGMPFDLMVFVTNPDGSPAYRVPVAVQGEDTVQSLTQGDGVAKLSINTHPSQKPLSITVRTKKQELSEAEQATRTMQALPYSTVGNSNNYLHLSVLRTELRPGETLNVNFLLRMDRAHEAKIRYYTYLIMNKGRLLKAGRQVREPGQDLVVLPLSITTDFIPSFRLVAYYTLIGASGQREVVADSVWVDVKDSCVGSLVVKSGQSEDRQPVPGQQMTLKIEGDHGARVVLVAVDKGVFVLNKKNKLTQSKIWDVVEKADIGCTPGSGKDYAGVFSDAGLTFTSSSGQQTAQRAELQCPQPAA
6RG (Lolium perenne), sequence (chain, as listed by the source): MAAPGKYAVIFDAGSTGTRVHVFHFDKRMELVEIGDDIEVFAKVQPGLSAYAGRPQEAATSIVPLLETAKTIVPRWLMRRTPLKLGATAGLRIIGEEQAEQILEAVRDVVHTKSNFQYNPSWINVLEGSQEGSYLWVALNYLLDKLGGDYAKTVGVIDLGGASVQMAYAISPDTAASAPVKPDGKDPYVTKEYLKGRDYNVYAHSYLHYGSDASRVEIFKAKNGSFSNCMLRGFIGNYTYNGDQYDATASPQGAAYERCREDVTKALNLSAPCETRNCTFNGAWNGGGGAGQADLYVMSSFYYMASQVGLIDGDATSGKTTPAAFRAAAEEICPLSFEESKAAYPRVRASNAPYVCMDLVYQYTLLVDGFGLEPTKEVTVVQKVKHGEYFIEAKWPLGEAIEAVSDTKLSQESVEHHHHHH

## Neurocan (Homo sapiens), O14594
[1]
  glycan array binding signal (z-score): 4.45
[2]
  glycan array binding signal (z-score): 3.52
[3]
  glycan array binding signal (z-score): -1.3

## 6RG (Lolium perenne), B9U140
[3]
  glycan array binding signal (z-score): 1.4

## 6RG (Lolium perenne)
[4]
  glycan array binding signal (z-score): -0.352

## Aggrecan (Rattus norvegicus), NP_071526
[5]
  glycan array binding signal (z-score): -0.136

## PILRb (Mus musculus), Q2YSF2
[4]
  glycan array binding signal (z-score): -0.229

## MpAFP RI GFP (Marinomonas primoryensis)
[2]
  glycan array binding signal (z-score): 0.494
[3]
  glycan array binding signal (z-score): -0.72

## C3b (Homo sapiens), P01024
[6]
  glycan array binding signal (z-score): 0.03

## Regenerating Gene IV (Homo sapiens), Q9BYZ8
[2]
  glycan array binding signal (z-score): 0.692

## CHI3L1 (Homo sapiens), P36222
[1]
  glycan array binding signal (z-score): -0.075
[7]
  glycan array binding signal (z-score): -0.104

## HARE (Homo sapiens), Q8WWQ8
[8]
  glycan array binding signal (z-score): -0.41

## Siglec-8 (Homo sapiens), Q9NYZ4
Neu5Ac(a2-3)Gal(b1-4)Glc
  glycan array binding signal (z-score): 6.29
[9]
  glycan array binding signal (z-score): -0.182
[7]; mutation: R125K
  glycan array binding signal (z-score): 0.14
[4]; mutation: R125K
  glycan array binding signal (z-score): -0.382
[3]
  glycan array binding signal (z-score): 16.9

## wLAT-1A (Homo sapiens), Q01650
[3]
  glycan array binding signal (z-score): 0.097
